AMA1 RON2 block: qHTS for Inhibitors of AMA1-RON; Towards Development of Antimalarial Drug Lead: Primary Screen; actives 0.2% (n = 360,000); Plasmodium falciparum AMA1 (3D7) - RON2 peptide interaction; AID 720542, 2013; Potency, µM (titrated, usually from 58.2 µM), inactives show at the top dose activity change, negative = inhibition, hits mostly inhibitors; AlphaScreen AMA1-biotinylated RON2 peptide binding;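 note: potency is the fitted concentration of half-maximal effect; 0% = vehicle wells and -100% = peptide control; nearly all actives have a fitted effect of over 45% in size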
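AMA1 (3D7) with his tag at 25 nM final met compounds first, then biotinylated RON2 peptide at 25 nM; detection used donor plus acceptor beads, 10 µg/mL apiece, read by AlphaScreen after 30 min at room temperature.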
Shiga inhibitor: A qHTS for Small Molecule Inhibitors of Shiga Toxin; inhibition, % at 38.7 µM; Vero cells, Shiga toxin protein synthesis inhibition reporter; actives 9.2% (n = 290,000); in the data active = inhibition mostly above about 28%, no sharp cut-off; inactive = mostly below about 43%; note: 0% is about no effect
Pf growth 48h: Primary qHTS for delayed death inhibitors of the malarial parasite plastid, 48 hour incubation; P. falciparum luciferase growth in erythrocytes, 48 h; Potency, µM (series often up to 28.7 µM), inactives show at the top dose activity change, negative = inhibition, most hits filed as inhibitors; actives 5.9% (n = 310,000); AID 504832, 2011; note: potency is the fitted concentration of half-maximal effect; % is set by controls: 0 for no effect and ±100 for the full control effect
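Parasite viability was followed by luminescence of a genomically integrated firefly luciferase. Cultures held 0.1% parasitemia at 2% hematocrit (final), incubated under 5% CO2 at 37 C.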
SARS PLpro yeast: qHTS of Yeast-based Assay for SARS-CoV PLP; S. cerevisiae expressing SARS-CoV PLpro, growth rescue; Potency, µM (highest dose often 32.9 µM), for the others: at the top dose activity, positive = growth rescue, usual class: activators; actives 0.19% (n = 330,000); calls by dose curve; note: potency is the fitted concentration of half-maximal effect; 0% is about no effect; nearly all actives have a fitted effect of over 55% in size
Cycloheximide cs: Cycloheximide Counterscreen for Small Molecule Inhibitors of Shiga Toxin | actives 12% (n = 300,000) | max response, % | cell reporter, cycloheximide protein synthesis inhibition counterscreen | AID 2314, 2010; in the data active = max response mostly above about 13%, no sharp cut-off; inactive = mostly below about 14%; note: read at 38.3 µM for the half of the compounds with a filed dose; 0% is about no effect
Pf growth 96h: Primary qHTS for delayed death inhibitors of the malarial parasite plastid, 96 hour incubation. P. falciparum luciferase reporter growth, 96 h. Potency, µM (titrated, usually from 28.7 µM), without a hit: top-dose activity change, negative = inhibition, most hits filed as inhibitors. actives 6.9% (n = 320,000); note: potency is the fitted concentration of half-maximal effect; % is set by controls: 0 for no effect and ±100 for the full control effect
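Plates of compound plus infected erythrocytes (2% hematocrit, 0.05% parasitemia final) incubate 96 hours, 37 C, 5% CO2. Detection reagent added; reduced luminescence from the parasites' luciferase reporter flags inhibition.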
* = called active by the depositor; ? = inconclusive; / = not tested or not shown; [ ] = another dose, or the depositor's remark. Only some compounds are listed: those with a hit (about 19% of all), similar ones and a draw of the others. Unless noted, calls come from the whole dose curve; as a rule, active = well fitted curve in the direction sought with a large enough effect; inconclusive = small, poorly fitted or top-dose-only effect, or another doubt; inactive = no such curve, though single readings can be large; an effect the other way counts as inactive or inconclusive.

SMILES	AMA1 RON2 block	Shiga inhibitor	Pf growth 48h	SARS PLpro yeast	Cycloheximide cs	Pf growth 96h
O=C(O)COc1ccc2occ(C(=O)c3ccccc3)c2c1	-4.8%	1.4	3.3%	-13.6%	-2.6	/
CCOC(=O)C1(Cc2ccc(OC)cc2)CCN(C(=O)CCN2CCCC2=O)CC1	2.2%	18.7	?	0.8%	16.9*	21.9%
CN(c1ccccc1)S(=O)(=O)c1ccc(C(=O)N2CCN(c3ccccc3)CC2)cc1	-12.7%	/	/	/	/	/
C/C=C(\C)C(=O)NCCN1C2=NC[C@H](Cc3ccccc3)N2C[C@@H]1Cc1ccc(OC)cc1	-4.2%	/	/	/	/	/
Cc1nc(N2CCCCC2)c(C#N)c(C)c1[N+](=O)[O-]	-8.6%	-6.7	-30.0%	0.1%	1.8	-4.1%
Cc1ccc(NC(=O)[C@@H]2O[C@H](CO)[C@H](O)[C@H](O)[C@H]2O)cc1C(F)(F)F	6.0%	/	/	/	/	/
Cc1cccc(/C=N/NC(=O)NC2CCCCC2)c1	-0.3%	68.8*	20.2%	-0.8%	39.4*	?
COC(=O)CNC(=O)c1ccc(F)cc1	11.8%	-13.9	36.1%	0.3%	-1.8	130.2%
COC(=O)c1ccc(/C(O)=C(\C#N)c2nc3ccccc3s2)cc1	4.9%	26.0	6.3%	-8.0%	20.0	/
CN(C(=O)c1ccccn1)c1nnc(-c2cnccn2)s1	13.3%	90.8	22.3%	14.2%	39.9*	/
O=C(NNC(=O)C1CCCCC1)c1ccc(Br)cc1	48.3%	42.3	60.8%	1.0%	12.5	-3.3%
COc1ccc(-c2nnc3sc(-c4cccs4)nn23)cc1OC	7.8%	-2.7	-8.9%	-0.3%	1.2	11.7µM*
O=C(CNC(c1ccccc1)c1ccccc1)Nc1cc([N+](=O)[O-])ccc1Cl	-8.7%	-9.0	?	-0.5%	-3.3	13.1µM*
CCOc1ccc(CCNC(=O)c2ccccc2OCc2c(C)noc2C)cc1OCC	-7.4%	/	?	-5.3%	/	?
COc1ccc(C(=O)O/N=C(\N)c2ccc(OC)c(OC)c2)c(OC)c1	1.7%	92.7*	75.1%	-4.2%	48.4*	-9.2%
Cn1c(Cn2c(=O)sc3ccccc32)nnc1SCC(=O)Nc1ccc(Cl)cc1	3.4%	-3.5	1.8%	?	-1.5	10.4µM*
CCc1ccc(Nc2nc3ccccc3c(=O)s2)cc1	62.5%	-0.8	-7.3%	22.3%	4.3	-23.9%
Cc1cccc(NC(=O)N2CCCc3ccccc32)c1C	10.7%	46.4	21.8%	5.4%	36.0*	7.6%
COC(=O)c1ccc(C(NC(=O)c2cccnc2)NC(=O)c2cccnc2)cc1	15.4%	65.6*	154.1%	1.2%	30.4*	33.7%
Cc1ccn2cc(-c3ccc(NS(=O)(=O)c4ccccc4)cc3)nc2c1	-11.7%	12.9*	13.1µM*	17.2%	16.4	-14.4%
N#C/C(=C/c1ccc(O)c(O)c1)C(=O)NCc1ccc(Cl)cc1	-3.3%	-8.3	-29.2%	0.4%	5.3	-4.4%
O=C1[C@H]2[C@@H](c3ccc(F)cc3)N3C(=O)N(c4cccc(Br)c4)C(=O)[C@@]3(Cc3ccc(Cl)cc3)[C@H]2C(=O)N1C1CCCCC1	21.4%	-8.8	2.94µM*	1.7%	-1.2	3.29µM*
CC1CCC(NC(=O)CN2C(=O)C3CCCN3c3ncc(Cl)cc32)CC1 (stereo not drawn)	/	-1.4	3.7µM*	-2.3%	-2.4	/
CCOC(=O)N/N=C(\C)c1ccc(OC(F)F)cc1OC(F)F	30.9%	-5.1	0.0%	3.6%	-0.3	-8.5%
COc1cccc(NC(=O)CN(C)C(=O)c2cc(-c3ccc(C)o3)nc3ccccc23)c1	-5.8%	/	11.7µM*	-2.2%	/	9.28µM*
SMILES	AMA1 RON2 block	Shiga inhibitor	Pf growth 48h	SARS PLpro yeast	Cycloheximide cs	Pf growth 96h
COc1ccccc1C(=O)NNC(=O)c1ccc(Br)cc1	52.6%	15.5	23.3%	0.6%	10.3*	12.4%
O=C(N=Nc1ccc(NOC(=O)c2ccccc2Br)cc1)c1ccccc1O	/	17.5	184.9%	3.4%	6.4	169.4%
O=C(CC(=O)c1ccccc1)Nc1cccnc1	-8.4%	11.0	12.9%	17.4%	23.6*	10.7%
CC1(C)C(=O)NCCN1C(=O)CCC(=O)O	11.9%	10.3	-29.0%	11.8%	-1.3	?
COc1n[nH]c(C(=O)NCc2ccccc2)c1[N+](=O)[O-]	5.8%	7.4	1.0%	-2.0%	11.8	104.6%
Cc1nn(CCOc2ccccc2)c(=O)n1-c1ccc(Cl)cc1	1.6%	76.0*	121.7%	8.0%	30.2*	215.4%
Cc1onc(-c2ccccc2)c1C(O)c1ccc(F)cc1 (stereo not drawn)	12.2%	2.0	-38.0%	1.2%	-3.5	-34.2%
CSc1nc2ccc(NC(=O)C3=NN(c4ccccc4)C(=O)CC3)cc2s1	-17.5%	17.2	-11.2%	-2.1%	6.3	-1.6%
O=C(Nc1cccc(C(=O)N2CCCCC2)c1)c1ccccc1Br	-12.0%	2.3	-16.1%	0.3%	-1.0	?
Cc1ccc(S(=O)(=O)Nc2cc(Cl)c(O)c3ncccc23)cc1	-47.9%	13.2	7.38µM*	?	-1.7	-5.1%
O=C(CNC(=S)NC(=O)c1cccc([N+](=O)[O-])c1)c1ccccc1	99.0%	-4.9	32.0%	11.5%	4.4	10.4µM*
Cc1ccc(NC(=O)CSc2ncccn2)c([N+](=O)[O-])c1	9.6%	82.0*	10.7%	3.1%	27.8*	65.7%
C[C@@H](C(=O)Nc1cccnc1)n1c(=O)[nH]c2ccccc2c1=O	-2.5%	-5.9	11.7µM*	7.7%	-0.5	?
Cc1cc(C(=O)COC(=O)c2ccc(O)cc2O)c(C)n1-c1ccc(OC(F)F)cc1	-0.5%	/	9.28µM*	-3.6%	/	?
N#Cc1c(N2CCN(C(=O)c3ccco3)CC2)nc(-c2ccccc2)c2c1CCCC2	-28.2%	31.0	?	-25.2%	16.1	15.7%[5.75 µM]
O=C(CCS(=O)(=O)c1ccc(Cl)cc1)Nc1ccc(F)cc1	5.8%	-8.5	-2.9%	-1.6%	8.5	10.4µM*
O=[N+]([O-])c1ccc(C(O)C[n+]2ccccc2)cc1 (stereo not drawn)	4.0%	/	-18.3%	-2.3%	-0.8	7.38µM*
O=C(COc1ncnc2ccccc12)Nc1cc([N+](=O)[O-])ccc1F	21.2%	-12.1	2.7%	1.2%	5.1	5.22µM*
CCOC(=O)c1ccccc1NC(=O)c1cc2ccccc2o1	0.5%	64.8	-24.0%	2.0%	6.0	-18.2%
COc1cc(NC(=O)c2ccco2)c(OC)cc1NC(=O)CCC(=O)Nc1cccc(C)c1C	-4.3%	-7.9	11.5%	-5.4%	-3.0	5.22µM*

From PubChem BioAssay
